Compound activity from PubChem BioAssay.
Sampled rows, rich in hits. Any-hit rate of the full collection: about 7.6%.
p53 reactivation: qHTS assay for re-activators of p53 using a Luc reporter | AID 504706, 2011 | 0.063% of 320,000 active | Potency, µM (doses to about 92.2 µM), inactives show top-dose activity change, positive = activation, actives largely listed as activators | H1299 p53-A138V BP100-luciferase reporter, luminescence, 24 h; note: potency is the fitted concentration of half-maximal effect; % of control where 0% means no effect; nearly all actives have a fitted effect of over 45% in size
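p53-null H1299 cells stably carrying temperature-sensitive p53-A138V and a BP100-luciferase reporter were pinned with compounds (4-point, 1:5 series) and held 24 hrs at 37 deg C. Luminescence was read 10 min after detection reagent.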
Gal4-VP16 FLuc: VP16 counterscreen qHTS for inhibitors of ROR gamma transcriptional activity | Drosophila S2 Gal4-VP16 UAS-luciferase, luminescence, 20 h | Potency, µM (top dose mostly 53.6 µM), without a hit: top-dose activity, negative = inhibition, hits mostly inhibitors | 3.5% of 310,000 active;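 note: Gal4-VP16 expression switched on by copper sulfate through the metallothionein promoter; potency is the fitted concentration of half-maximal effect; % is set by controls: 0 for no effect and ±100 for the full control effect; nearly all actives have a fitted effect of over 50% in size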
RORg inh: qHTS for inhibitors of ROR gamma transcriptional activity; Nuclear receptor ROR-gamma (Mus musculus), P51450; Drosophila S2 Gal4-RORgamma UAS-luciferase reporter, 20 h; Potency, µM (series often up to 53.6 µM), for inactives: at the highest dose activity change, negative = inhibition, hits mostly inhibitors; 5.4% of 310,000 active; AID 2551, 2010; note: potency is the fitted concentration of half-maximal effect; % is set by controls: 0 for no effect and ±100 for the full control effect; nearly all actives have a fitted effect of over 60% in size
Target sequence (P51450 whole entry, looked up, the tested form may be a part): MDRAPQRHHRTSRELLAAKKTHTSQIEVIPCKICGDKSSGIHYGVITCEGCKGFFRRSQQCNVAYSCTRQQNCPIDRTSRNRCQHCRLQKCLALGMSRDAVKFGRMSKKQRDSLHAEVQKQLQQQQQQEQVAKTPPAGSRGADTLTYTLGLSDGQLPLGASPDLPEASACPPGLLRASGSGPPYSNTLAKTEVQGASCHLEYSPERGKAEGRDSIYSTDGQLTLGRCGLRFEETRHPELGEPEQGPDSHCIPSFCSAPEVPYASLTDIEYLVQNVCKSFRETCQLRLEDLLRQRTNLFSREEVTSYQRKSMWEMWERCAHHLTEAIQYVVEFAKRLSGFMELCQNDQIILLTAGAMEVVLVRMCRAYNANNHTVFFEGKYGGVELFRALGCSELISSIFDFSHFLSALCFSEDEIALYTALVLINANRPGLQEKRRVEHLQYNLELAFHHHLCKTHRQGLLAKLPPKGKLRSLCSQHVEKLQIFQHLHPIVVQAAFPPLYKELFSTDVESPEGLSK
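Luciferase reporter read in Schneider cells carrying Gal4-RORγ (mouse) and UAS-Photinus luciferase; cells given compound 1 h before 700 uM copper sulfate induction, then incubated 20 h at ambient temperature.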
ELG1 repair inh: qHTS screen for small molecules that inhibit ELG1-dependent DNA repair in human embryonic kidney (HEK293T) cells expressing luciferase-tagged ELG1; HEK293T ELG1-luciferase reporter, luminescence, 16 h; DNA damage induced by 5-fluorouridine; Potency, µM (titrated, usually from 46.1 µM), without a hit: at the highest dose activity change, negative = inhibition, usual class: inhibitors; 2.3% of 330,000 active; note: potency is the fitted concentration of half-maximal effect; % is set by controls: 0 for no effect and ±100 for the full control effect; nearly all actives have a fitted effect of over 55% in size
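In this reporter screen, reduction of luminescence relative to DMSO vehicle indicated activity. Compounds and 5-fluorouridine were added together to 2,000 cells per well, incubated for 16 hr at 37 °C, then developed with ONE-Glo.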
BRCA1 expr up: qHTS Assay to Identify Small Molecule Activators of BRCA1 Expression; MCF7-BRCA1-FFLuc reporter, luminescence, 48 h; response scale: scaled: vehicle 0%, 10 µM genistein 100%; Potency, µM (top dose mostly 46.1 µM), inactives show at the highest dose activation, most hits filed as activators; AID 624202, 2012; 1.1% of 380,000 active; note: potency is the fitted concentration of half-maximal effect; nearly all actives have a fitted effect of over 80% in size
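Using MCF7 cells harboring a BRCA1 firefly luciferase reporter, plated 2 h before compound pinning, the screen measured luminescence after 48 h incubation. Responses were normalized to DMSO and 10 microM genistein, then fitted for concentration-effect.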
Giardia killer: Small Molecules that selectively kill Giardia lamblia: qHTS | activity change, % at 7.66 µM, hits read low | 0.15% of 340,000 active | Giardia lamblia trophozoite viability; in the data active = activity change below about -80%; inconclusive = between about -30% and that limit;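 note: parasites exposed to compound for two days anaerobically before the ATP read; % is set by controls: 0 for no effect and ±100 for the full control effect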
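Luminescent ATP signal served as the viability read-out, measured 15-30 min after adding ATP detection reagent to trophozoites that had been incubated with compounds for 48 hrs at 37 deg C anaerobically at 100 cells/well.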
Numbers without * were called inactive; ? = inconclusive; / = no result shown. Unless noted, calls come from the whole dose curve; as a rule, active = well fitted curve in the direction sought with a large enough effect; inconclusive = small, poorly fitted or top-dose-only effect, or another doubt; inactive = no such curve, though single readings can be large; an effect the other way counts as inactive or inconclusive.

SMILES	p53 reactivation	Gal4-VP16 FLuc	RORg inh	ELG1 repair inh	BRCA1 expr up	Giardia killer
CCOC(=O)c1ccc(NC(=S)NC2CCCC2)cc1	7.3%	?	?	?	7.0%	5.6
C=CCNC(=S)Nc1cccc2ccccc12	-5.7%	-10.4%	24.3%	-0.1%	-4.5%	8.7
Clc1ccc(Nc2nc(N3CCOCC3)nc(N3CCOCC3)n2)cc1Cl	5.2%	-4.4%	9.9%	1.64µM*	-19.9%	-25.0
Nc1nc2ccccc2cc1-c1cccs1	?	7.7%	28.3%	?	3.16µM*	4.4
COC(=O)c1ccc(CS(=O)(=O)c2ccc(C)cc2)o1	-7.4%	16.4%	32.3%	-2.5%	24.4%	3.4
Fc1ccc(/C=N/Nc2nnnn2-c2ccccc2)cc1	0.8%	?	11.2µM*	9.3%	0.0%	2.1
CCCCNC(=S)N/N=C/c1ccc(C)s1	?	2.51µM*	1µM*	?	32.6%	3.2
COc1ccc(OC)c(N/C(=N/C(=S)Nc2ccccc2)Nc2nc(C)cc(C)n2)c1	-0.7%	0.708µM*	?	?	-31.3%	-11.3
COc1ccc(C(=O)Nc2ccc(-c3nnc4n3CCCCC4)cc2)cc1OC	/	/	/	/	15.5%	/
Fc1ccc(Nc2nc(N3CCOCC3)c3ccccc3n2)cc1	-0.3%	-0.2%	3.0%	?	-46.2%	41.0
COc1ccccc1CNc1ncncc1-c1ccccc1OC	/	15.8µM*	?	/	/	/
CC1=NN(C(=O)c2nn(C)cc2Br)C(O)(C(F)(F)F)C1 (configuration not stated)	22.3%	11.2µM*	3.98µM*	-10.4%	4.3%	-23.2
CNC(=S)NNC(=O)c1ccccc1Cl	2.0%	-3.2%	?	0.0%	6.5%	-10.3
O=C(COC(=O)C12CC3CC(CC(C3)C1)C2)Nc1ccc([N+](=O)[O-])cc1Cl	-3.7%	-3.1%	2.5%	20.6µM*	3.4%	23.5
COc1cc(OC)cc(C2=NC3(CCC(C)CC3)NC2=S)c1 (configuration not stated)	6.8%	2.0%	1.41µM*	?	-17.0%	-6.3
Cc1ccc(C)c(NS(=O)(=O)c2ccc(-c3coc(C)n3)cc2)c1	-24.4%	-5.2%	13.0%	-3.4%	-16.1%	28.5
Cc1cc(Oc2ccccc2)nc(SCC(=O)Nc2ccc(Cl)cc2Cl)n1	5.0%	8.7%	3.55µM*	-14.7%	-18.7%	6.2
COc1ccc(N2CCN(C(=O)c3ccccc3)CC2)c([N+](=O)[O-])c1	-1.8%	-9.2%	63.1%	-6.5%	-11.1%	-16.8
CCOc1ccc2c(c1)C(c1ccccc1)=NNC(c1ccccc1)=N2	?	2.7%	3.9%	13µM*	-18.3%	-5.7
CCc1nnc(N/N=C\c2ccc(OC(C)=O)c(OC)c2)n1N	-10.1%	?	?	-13.1%	-64.1%	-8.0
CC(C#N)(Nc1ccc(Cl)cc1)c1cccnc1 (configuration not stated)	0.9%	-4.3%	12.5%	-8.7%	-5.9%	-7.0
O=C(Nc1ccc2c(c1)OCO2)c1ccc(=O)[nH]n1	11.2%	10.0%	2.2%	?	11.2µM*	40.1
O=C(N/N=C/c1cc(Br)c(O)c(Br)c1)c1cccc(C(F)(F)F)c1	-3.6%	6.0%	6.2%	-1.2%	-5.6%	-12.0
Cc1cc(C(=O)N/N=C/c2cccn2C)no1	19.8%	-1.6%	-42.7%	28.9%	31.1%	-1.5
CSc1ncc(CN2CCC(C(=O)Nc3cccc(-c4cscn4)c3)CC2)cn1	-12.6%	-4.1%	25.0%	23.1µM*	-29.0%	0.4
SMILES	p53 reactivation	Gal4-VP16 FLuc	RORg inh	ELG1 repair inh	BRCA1 expr up	Giardia killer
CCCCCCCC(=O)C(C)C(=O)N(C)[C@H](Cc1ccc(OC)cc1)C(=O)N(C)[C@H](C(N)=O)C(C)C (some centres not stated)	11.8%	/	/	?	-33.6%	13.8
COc1ccc(OC)c(S(=O)(=O)NCCCN2CCOCC2)c1	4.7%	/	/	-1.8%	14.5%	11.0
O=C(Cc1ccccc1)Nc1ccc(CN2CCOCC2)cc1	?	?	-29.7%	?	10µM*	1.5
NNc1nc(-c2ccccc2)cc(-c2ccccc2)n1	1.0%	-9.0%	4.47µM*	?	-44.9%	-7.4
O=C(c1ccc(OCC2CCCO2)cc1)N1CCc2ccccc2C1 (configuration not stated)	-1.4%	-6.2%	34.5%	?	11.2µM*	-11.9
Cc1ccccc1NC(=O)N1C2CCCC1CC(NC(=O)C(C)(C)C)C2 (configuration not stated)	-15.2%	-3.4%	-18.6%	0.0%	3.7%	4.5
COc1ccsc1C(=O)N1CCN(Cc2ccc3c(c2)OCO3)CC1	7.3%	1.7%	-34.6%	?	0.0%	13.0
CC1CN(CC(O)COC(c2ccc(Cl)cc2)c2ccc(Cl)cc2)CC(C)O1 (configuration not stated)	8.4%	1.1%	17.8%	18.4µM*	-79.0%	-3.9
CN1C(=O)CSc2ccc(NC(=O)Nc3ccccn3)cc21	0.3%	?	22.9%	?	3.98µM*	0.0
CCc1ccc(-c2nc(CSCC(=O)N3CCN(c4ccccn4)CC3)c(C)o2)cc1	-2.0%	12.6µM*	?	?	-94.5%	-9.1
COc1cccc(N(CC(=O)NCCSc2ccccc2)S(C)(=O)=O)c1	-4.3%	-13.9%	8.2%	-13.6%	-4.4%	15.2
COc1ccccc1C1CC(=O)Nc2cc3c(cc21)OCCO3 (configuration not stated)	15.5%	11.2µM*	-14.1%	9.2%	-82.4%	-0.5
